Data from PubChem BioAssay AID1259415 (National Center for Advancing Translational Sciences (NCATS), 2018).
Screen size: about 410,000 compounds; about 18,000 (4.4%) were called active. About 7% were inconclusive and are not listed. Rule as the data show it: active = activity change below about -60%; inconclusive = no clear call, values can overlap the other calls; inactive = above about -39%. Only a selection was taken, and actives are over-represented in it overall.
% is scaled to controls: 0 for no effect and ±100 for the full control effect.

Assay: qHTS Assay for inhibitors of the human cytomegalovirus (HCMV)
Conditions: HFF cells, HCMV-luciferase reporter, 72 h; at 57.5 µM; active compounds read low
How it was run: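 Human foreskin fibroblasts infected with luciferase-reporter HCMV at MOI 1 PFU/cell, compounds at two doses. Luciferase measured 72 h post infection; normalized to buffer-only basal and Salinomycin (10uM) controls.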
For `CC(=O)NC(c1cccs1)c1cc(Br)c2cccnc2c1O` (configuration not stated), the activity change, negative = inhibition was -100% (active).
With `Cc1nn(Cc2ccc(F)cc2)c(C)c1NC(=O)c1cc(CC(C)C)on1` the activity change, negative = inhibition was -39% (inactive).
With `CC(NC(=O)CN(C)S(=O)(=O)c1ccc(F)cc1)C1CC2CCC1C2` (configuration not stated) the activity change, negative = inhibition was 5.39% (inactive).
With `CCOC(=O)C1CCN(c2ncnc3c2c(-c2ccccc2)cn3-c2ccc(C)cc2)CC1` the activity change, negative = inhibition was -37.8% (inactive).
With `CCc1cc2c(cc(C(=O)OC)n2Cc2nc(-c3ccc(C)cc3)oc2C)s1` the activity change, negative = inhibition was 4.7% (inactive).
For `CCN(CC)S(=O)(=O)c1ccc(C(=O)N2CCN(C3=NS(=O)(=O)c4ccccc43)CC2)cc1`, the activity change, negative = inhibition was -15.4% (inactive).
For `COC(=O)c1c(NC(=O)c2ccc(Cl)c(Cl)c2)sc2c1CCCC2`, the activity change, negative = inhibition was 15% (inactive).
With `Cc1ccc(Cn2c(=O)n(CCCC(=O)NCc3ccccc3Cl)c(=O)c3ccccc32)cc1` the activity change, negative = inhibition was 20.2% (inactive).
With `CCC(Cc1ccccc1)NS(=O)(=O)c1ccc2c(c1)NC(=O)CS2` (configuration not stated) the activity change, negative = inhibition was -70.6% (active).
In the case of `CNS(=O)(=O)c1cccc(C(=O)NC2CCCc3ccccc32)c1` (configuration not stated), the activity change, negative = inhibition is reported as -19.2% (inactive).
With `CCOc1ccc(Br)cc1S(=O)(=O)Nc1cccc(S(=O)(=O)N(CC)CC)c1` the activity change, negative = inhibition was 14.1% (inactive).
For `Cc1[nH]c2ccccc2c1C(=O)CN1CC(C)CC(C)C1` (configuration not stated), the activity change, negative = inhibition was 9.64% (inactive).
With `O=C(O)C1CSC(c2cccnc2)N1` (configuration not stated) the activity change, negative = inhibition was -2.83% (inactive).
For `COc1ccc(NC(=O)C2(C)Cc3c(-c4cccc(NC(C)=O)c4)ccnc3O2)cc1` (configuration not stated), the activity change, negative = inhibition was -77.2% (active).
With `Cc1cc(=O)c2cc(C(=O)Nc3cccc(C)c3C)ccc2[nH]1` the activity change, negative = inhibition was -7.29% (inactive).
With `COc1ccc(S(=O)(=O)NCC(c2ccc(N(C)C)cc2)N2CCCC2)cc1` (configuration not stated) the activity change, negative = inhibition was -4.35% (inactive).
In the case of `COc1ccccc1Cc1nc2ccccc2nc1SCC(=O)N1CCCc2ccccc21`, the activity change, negative = inhibition is reported as 8.07% (inactive).
In the case of `O=C(Nc1cc(-c2nc3ccccc3o2)ccc1Cl)c1cc([N+](=O)[O-])ccc1N1CCOCC1`, the activity change, negative = inhibition is reported as 17.1% (inactive).
With `NS(=O)(=O)c1ccc(CCNC(=O)c2ccc(Cl)c(S(=O)(=O)N3CCCCCC3)c2)cc1` the activity change, negative = inhibition was -69.2% (active).
With `Cc1ccc(S(=O)(=O)N(Cc2nc(-c3ccc(Cl)cc3)no2)C2CCCCC2)cc1` the activity change, negative = inhibition was -16.3% (inactive).
For `Cc1ccc(NC(=O)C(Cc2ccccc2)NS(=O)(=O)c2ccc3c(c2)oc(=O)n3C)cc1C` (configuration not stated), the activity change, negative = inhibition was 1.25% (inactive).
With `CCn1c(CC(=O)Nc2ccc(C)cc2)nnc1SCC(=O)Nc1nc(C)cs1` the activity change, negative = inhibition was 28.7% (inactive).
With `CC(=O)NCC(=O)N1CCCC(C(=O)c2ccc3c4c(cccc24)CC3)C1` (configuration not stated) the activity change, negative = inhibition was 2.3% (inactive).
With `COc1ccccc1/C=N\Nc1cc(C)nc(-n2nc(C)cc2C)n1` the activity change, negative = inhibition was -94.4% (active).
In the case of `CCC(=O)N1CCc2cc(CNS(=O)(=O)c3ccc(Br)s3)ccc21`, the activity change, negative = inhibition is reported as -28.1% (inactive).
With `COc1cc(CNC(=O)c2cc3n(n2)CCCN(Cc2cccc(F)c2)C3=O)cc(OC)c1OC` the activity change, negative = inhibition was -12.3% (inactive).
With `COc1cc(C(=O)Nc2ccc(OCc3cc(=O)n4cc(C)sc4n3)cc2)cc(OC)c1OC` the activity change, negative = inhibition was 13.1% (inactive).
For `Cc1ccc(-n2c(SCC(=O)Nc3cccc(F)c3)nc3c(oc4ccccc43)c2=O)cc1C`, the activity change, negative = inhibition was -8.05% (inactive).
For `Cc1nc2nc(SCC(=O)NC3CCC(C)CC3)nn2c(C)c1Cc1ccccc1Cl` (configuration not stated), the activity change, negative = inhibition was -21.3% (inactive).
With `O=C(Nc1ccc(OC(F)(F)F)cc1)C1CCCN(S(=O)(=O)c2ccc(Br)s2)C1` (configuration not stated) the activity change, negative = inhibition was 6.14% (inactive).
For `NS(=O)(=O)c1ccc(CCNc2nc(C(F)(F)F)nc3ccccc23)cc1`, the activity change, negative = inhibition was -68.6% (active).
For `Cn1ccc2cc(S(=O)(=O)N3CCCC(C(=O)NCc4ccccc4F)C3)ccc21` (configuration not stated), the activity change, negative = inhibition was -1.65% (inactive).
In the case of `CCCCN(C)c1nnc(NC(=O)Nc2ccc(Br)c(C)c2)s1`, the activity change, negative = inhibition is reported as -4.35% (inactive).
For `Cc1noc(C)c1CSCC(=O)N(CCC(C)C)c1c(N)n(Cc2ccccc2)c(=O)[nH]c1=O`, the activity change, negative = inhibition was 4.61% (inactive).
For `c1ccc(CSCCc2ccncc2)cc1`, the activity change, negative = inhibition was -24.8% (inactive).
For `CCOc1cc2[nH]c(=S)n(Cc3ccc(C(=O)N4CCN(C)CC4)cc3)c(=O)c2cc1OCC`, the activity change, negative = inhibition was -95.9% (active).
With `COc1ccccc1CNC(=O)c1ccc(CS(=O)c2ccccc2Cl)o1` (configuration not stated) the activity change, negative = inhibition was 9.25% (inactive).
In the case of `COc1ccc(S(=O)(=O)N[C@H]2CC[C@@]34CCCN3C(=O)CCC[C@H]4[C@H]2Cc2ccccc2)cc1`, the activity change, negative = inhibition is reported as -13.9% (inactive).
With `O=C(Nc1c[nH]c(=O)[nH]c1=O)OCc1ccccc1` the activity change, negative = inhibition was 46% (inactive).
With `COc1ccc(/C=C(\C#N)C(=O)OCC(=O)N(C)C2CCS(=O)(=O)C2)cc1` (configuration not stated) the activity change, negative = inhibition was -87.3% (active).
In the case of `CCC(C)(C)n1nnnc1C(c1ccc(OC)c(OC)c1)N1CCN(C(=O)c2ccco2)CC1` (configuration not stated), the activity change, negative = inhibition is reported as -20.3% (inactive).
For `Nc1nc(NCC2CCCO2)nc(Nc2ccccc2F)c1[N+](=O)[O-]` (configuration not stated), the activity change, negative = inhibition was -34.2% (inactive).
For `Cc1ccc(S(=O)(=O)CC(=O)Nc2c(C)n(C)n(-c3ccccc3)c2=O)cc1`, the activity change, negative = inhibition was 10.8% (inactive).
For `CCCN(CCC)C(=O)C(Cc1ccccc1)NS(=O)(=O)c1ccc2c(c1)c(=O)n(C)c(=O)n2C` (configuration not stated), the activity change, negative = inhibition was 1.57% (inactive).
For `Cc1cc(OCCCC(=O)NCCN2C(=O)S/C(=C\c3cccnc3)C2=O)ccc1Cl`, the activity change, negative = inhibition was -21.9% (inactive).
With `O=C(c1cccc(-n2cccc2)c1)N1CCN(S(=O)(=O)c2ccc(F)cc2)CC1` the activity change, negative = inhibition was -6.27% (inactive).
With `COc1cc(OC)c(NC(=O)Cc2ccc(-n3c(C)nc4cccnc43)cc2)cc1Cl` the activity change, negative = inhibition was 0% (inactive).
With `CN(CC(=O)Nc1ccccc1F)S(=O)(=O)c1ccc2c(c1)c(=O)n(C)c(=O)n2C` the activity change, negative = inhibition was 3.4% (inactive).
For `Cc1cc(OC(C)C(=O)Nc2sc3c(c2C(N)=O)CCCC3)ccc1Cl` (configuration not stated), the activity change, negative = inhibition was -5.13% (inactive).
In the case of `N#C/C(=C/c1ccc(N2CCCCC2)o1)C(=O)NCCc1c[nH]c2ccccc12`, the activity change, negative = inhibition is reported as -60.4% (active).
For `NC1=NC(c2cc(F)cc(F)c2)n2c(nc3ccccc32)N1` (configuration not stated), the activity change, negative = inhibition was -1.84% (inactive).
In the case of `Cc1cccc(-n2c(SCC(N)=O)nc3c(c2=O)C2(CCCCC2)Cc2ccccc2-3)c1`, the activity change, negative = inhibition is reported as -70.4% (active).
With `CC(C)OC(=O)CN1CCN(c2ccc(Cl)cc2)CC1` the activity change, negative = inhibition was -25.8% (inactive).
With `CCc1ccc(C2CC(=O)c3c([nH]c(C(=O)OCc4ccc(C)cc4)c3C)C2)cc1` (configuration not stated) the activity change, negative = inhibition was -27.1% (inactive).
With `COc1cc(Cl)c(C)cc1NC(=O)COC(=O)c1cc(SC)ccc1Cl` the activity change, negative = inhibition was 4.92% (inactive).
With `Cc1cc(NC(=O)CN2C(=O)NC(CC(C)C)C2=O)no1` (configuration not stated) the activity change, negative = inhibition was 3.09% (inactive).
In the case of `CCc1ccc(NC(=O)c2cc3c(=O)n(Cc4cccnc4)ccc3nc2C)cc1`, the activity change, negative = inhibition is reported as -20.1% (inactive).
In the case of `CCNC(=O)c1cc2n(n1)CCCN(Cc1ccc(C)cc1)C2=O`, the activity change, negative = inhibition is reported as -3.42% (inactive).
For `O=C1CCCc2cc(S(=O)(=O)N3CCCC(C(=O)NCc4ccccc4)C3)ccc2N1` (configuration not stated), the activity change, negative = inhibition was -3.71% (inactive).
With `CCN(CCCNC(=O)c1ccc2c(c1)NC(=O)CN2C)c1cccc(C)c1` the activity change, negative = inhibition was -95.1% (active).
With `CCOC(=O)N1CCN(C(=O)C2CCN(S(C)(=O)=O)CC2)CC1` the activity change, negative = inhibition was -16.6% (inactive).
In the case of `O=C(CSc1cn(CC(=O)N2CCOCC2)c2ccccc12)Nc1ccccc1`, the activity change, negative = inhibition is reported as 19.2% (inactive).
For `CC1CCCCN1Cc1c(O)ccc2c(=O)c(-c3cccc(Cl)c3)c(C(F)(F)F)oc12` (configuration not stated), the activity change, negative = inhibition was 11.3% (inactive).
In the case of `COc1ccc(NC(=O)c2sc3nc[nH]c(=O)c3c2C)cc1`, the activity change, negative = inhibition is reported as 52.3% (inactive).
In the case of `O=C(Cn1cnc2ccccc2c1=O)Nc1cccc(S(=O)(=O)N2CCCCC2)c1`, the activity change, negative = inhibition is reported as 0% (inactive).
In the case of `Cc1ccc(-c2nnn(CC(=O)N(Cc3ccco3)C(C(=O)NC(C)(C)C)c3ccncc3)n2)o1` (configuration not stated), the activity change, negative = inhibition is reported as 9.51% (inactive).
With `COc1cccc(C(c2nnnn2-c2ccc3c(c2)OCCO3)N2CCC3(CC2)C(=O)NCN3c2ccccc2)c1OC` (configuration not stated) the activity change, negative = inhibition was -15.1% (inactive).
With `CCCCN(CC)CCCNC(=O)CS(=O)(=O)Cc1nc(-c2cccc(OC)c2)oc1C` the activity change, negative = inhibition was 29.6% (inactive).
For `CCOc1ccc(N(Cc2ccccc2)C(=O)c2nc(S(C)(=O)=O)ncc2Cl)cc1`, the activity change, negative = inhibition was -101% (active).
For `COc1cc(-c2noc(C3CCCN(S(=O)(=O)c4cccc(Cl)c4)C3)n2)cc(OC)c1OC` (configuration not stated), the activity change, negative = inhibition was 41.5% (inactive).
With `CCCOC(=O)c1[nH]c2c(c1C)C(=O)CC(c1cccs1)C2` (configuration not stated) the activity change, negative = inhibition was -91.4% (active).
For `O=[N+]([O-])c1cnc2ccc3ccccc3c2c1`, the activity change, negative = inhibition was -96.3% (active).
With `CCC(=O)N1CCc2cc(Br)c(S(=O)(=O)NCCN3CCCCC3CC)cc21` (configuration not stated) the activity change, negative = inhibition was -8.58% (inactive).
With `CC(=O)Nc1cc(C(=O)NCc2ccc(F)cc2Cl)ccc1Sc1ccc(Cl)cc1` the activity change, negative = inhibition was 5.5% (inactive).
With `COc1cccc(CNC(=O)CCC(=O)N2CC3CCCN3c3ccccc32)c1` (configuration not stated) the activity change, negative = inhibition was -5.74% (inactive).
For `Cc1cc(C(=O)COc2ccccc2Cl)c(C)n1C1CC1`, the activity change, negative = inhibition was -67.2% (active).
In the case of `COc1ccccc1N(CC(=O)Nc1c(C)n(C)n(-c2ccccc2)c1=O)S(=O)(=O)c1ccccc1`, the activity change, negative = inhibition is reported as -32% (inactive).
In the case of `COc1ccc(S(=O)(=O)n2nc(C)c(S(=O)(=O)N3CCCCCC3)c2C)cc1`, the activity change, negative = inhibition is reported as -17.6% (inactive).
In the case of `CC(C)CCN1CCN=C1N(C)C`, the activity change, negative = inhibition is reported as 3.25% (inactive).
For `Cc1oc(-c2ccccc2)nc1Cn1c(SCc2cccc(C(F)(F)F)c2)nc2cccnc21`, the activity change, negative = inhibition was -23.2% (inactive).
In the case of `CCCCCC(=O)N1C[C@H](O)[C@@H](n2cc(COC(=O)c3ccccc3)nn2)C[C@@H]1c1ccc(C)cc1`, the activity change, negative = inhibition is reported as -7.72% (inactive).
In the case of `O=C(CSc1nnc(SCc2ccc(Cl)cc2)s1)N/N=C/c1ccccc1Cl`, the activity change, negative = inhibition is reported as 13.9% (inactive).
In the case of `CCOc1cccc(/C=C/c2ccc3ccccc3n2)c1OC(C)=O`, the activity change, negative = inhibition is reported as -79.7% (active).
In the case of `COc1ccc(-n2c(SCC(=O)Nc3ccc(Cl)c(C)c3)nc3n[nH]c(C)c3c2=N)cc1`, the activity change, negative = inhibition is reported as 0% (inactive).
With `COc1ccc(NC(=O)COCc2cc(-c3ccco3)on2)cc1` the activity change, negative = inhibition was 10.4% (inactive).
In the case of `CN1CCN(c2oc(-c3ccc(COc4ccc(Cl)cc4)o3)nc2C#N)CC1`, the activity change, negative = inhibition is reported as -31.4% (inactive).
With `Cc1ccccc1-c1cc(C(=O)NCc2cccs2)n(CC2CC(c3cccnc3)=NO2)n1` (configuration not stated) the activity change, negative = inhibition was -10.2% (inactive).
